Screening results (PubChem)
PNC inhibitor = perinucleolar compartment assembly inhibition; PC3M PTB-GFP, PNC prevalence imaging, 16 h; hits give low values; activity change (PNC), negative = inhibition, % at 10 µM; 140,000 compounds, 3.1% hits;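 active = readout at or below -70, meaning at least 70% loss of cells showing the perinucleolar compartment, a nuclear body marking cancer cells; inconclusive = readout between -30 and a set limit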;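 note: plate controls were DMSO wells for no effect and camptothecin positive control wells for full effect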
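Compounds are pinned in duplicate onto adhered PC3M cells stably expressing GFP-tagged PTB and incubated 16 h at 37 C. Cells are then fixed, nuclei stained with Hoechst, and PNC-positive cells counted.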
ALOX12 inhib = 12-hLO (ALOX12) enzyme inhibition; P18054; purified 12-hLO, xylenol orange hydroperoxide absorbance; Potency, µM (highest dose often 57.1 µM), inactives show at the highest dose activity change, negative = inhibition, actives largely listed as inhibitors; 150,000 compounds, 0.12% hits; note: potency is the fitted concentration of half-maximal effect; % is set by controls: 0 for no effect and ±100 for the full control effect; nearly all actives have a fitted effect of over 55% in size
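Purified human 12hLO (150 nM), preincubated 15 min with compound, then 40 uM arachidonic acid for 30 min, room temperature, Hepes pH 7.0 with 0.01% Triton X-100. Hydroperoxide detected by ferrous iron/xylenol orange; 573/405 nm absorbance ratio gives reaction progress.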
IMPase inh = IMPase inhibition in cells; inhibition (IP1 accumulation), % at 46.1 µM; 120,000 tested, under 10 active; P97697; AID 901; CHO-M1 cells, IP1 accumulation, HTRF TR-FRET ratio; active = well fitted curve in the direction sought with a large enough effect in the signal ratio, not every such curve was filed as active; inconclusive = small, poorly fitted or top-dose-only effect, or a change in a side signal; inactive = no such curve, though single readings can be large or run the other way; the % refers to the signal ratio;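 note: cells stimulated with carbachol in lithium chloride buffer; plate controls were DMSO basal wells for no effect and reference inhibitor wells for full effect; higher means more IMPase inhibition seen as more IP1 and lower FRET ratio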
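Cellular IMPase inhibition is scored as a rise in cytosolic IP1, detected by competitive TR-FRET between d2-labelled IP1 and a europium anti-IP1 antibody. M1-expressing CHO cells were stimulated with carbachol for 30 min at 37C, with lithium (50 mM LiCl) present in the buffer.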
HTT ATP protect = protects HTT-Q103 PC12 cells, measured by ATP; Potency, µM (titrated, usually from 56.4 µM), inactives show cytoprotection (ATP increase), usual class: activators; PC12 HTT-Q103 induced, cytoprotection, ATP luminescence, 40 h; 230,000 compounds, 0.14% hits; note: potency is the fitted concentration of half-maximal effect; % of control where 0% means no effect; nearly all actives have a fitted effect of over 45% in size
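Stable PC12 Q103-GFP cells in serum-supplemented, phenol red-free DMEM; induction by tebufenozide at 100 nM final; compound dose series; cell viability quantified luminescently from ATP.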
NPSR antagonist = blocks cAMP signaling of the human neuropeptide S receptor. Q6W5P4. CHO-NPSR cells, cAMP TR-FRET, antagonist mode. Potency, µM (top dose mostly 38.3 µM), without a hit: at the highest dose activity change, negative = inhibition, hits mostly inhibitors. 220,000 compounds, 1% hits. AID 1461; note: potency is the fitted concentration of half-maximal effect; % is set by controls: 0 for no effect and ±100 for the full control effect; nearly all actives have a fitted effect of over 50% in size
Target sequence (Q6W5P4 whole entry, looked up): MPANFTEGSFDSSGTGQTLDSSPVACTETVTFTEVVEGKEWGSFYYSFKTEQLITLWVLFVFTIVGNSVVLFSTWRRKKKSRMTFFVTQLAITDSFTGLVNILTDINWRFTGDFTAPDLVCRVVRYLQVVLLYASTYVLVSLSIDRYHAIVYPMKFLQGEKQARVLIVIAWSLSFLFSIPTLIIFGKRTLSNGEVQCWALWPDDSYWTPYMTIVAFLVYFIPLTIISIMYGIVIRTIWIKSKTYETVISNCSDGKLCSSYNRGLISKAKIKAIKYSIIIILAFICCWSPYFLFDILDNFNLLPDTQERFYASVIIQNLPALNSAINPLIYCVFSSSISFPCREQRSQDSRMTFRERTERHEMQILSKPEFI
HTT aggregate = mutant huntingtin aggregation inhibition | PC12 HttQ103-GFP aggregates, Acumen cytometry, 40 h | Potency, µM (doses to about 46.1 µM), inactives show at the highest dose activity change, negative = inhibition, most hits filed as inhibitors | 220,000 compounds, 1.1% hits | AID 1688; note: potency is the fitted concentration of half-maximal effect; % is set by controls: 0 for no effect and ±100 for the full control effect; nearly all actives have a fitted effect of over 60% in size
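Compounds (qHTS titration) were added to PC12 cells expressing an ecdysone-driven HTT exon 1 Q103–GFP fusion after induction with 100 nM tebufenozide. Aggregate formation was measured as GFP objects in cell lysates.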
Numbers without * were called inactive; [ ] = dose if it differs, or a comment. The list is not random: actives were taken first. Their share in the collection is about 3.3%. Unless noted, calls come from the whole dose curve; as a rule, active = well fitted curve in the direction sought with a large enough effect; inconclusive = small, poorly fitted or top-dose-only effect, or another doubt; inactive = no such curve, though single readings can be large; an effect the other way counts as inactive or inconclusive.

COC(=O)N/N=C/C1=C[N+](=O)c2ccccc2[N+]1=O was read as ALOX12 inhib -1%, HTT ATP protect -40% and HTT aggregate 17%.
For O=C(CN1CCC(O)(c2ccc3c(c2)OCO3)CC1)NC1CCCCC1 the results were HTT ATP protect 21%[10 µM], NPSR antagonist 10% and HTT aggregate 5%[9.22 µM].
For Cn1c(CCN2CCCCC2)nc2cc(NS(=O)(=O)c3ccc(Cl)cc3)ccc21 the results were PNC inhibitor -93*, ALOX12 inhib inconclusive, IMPase inh 10, HTT ATP protect -7%, NPSR antagonist inconclusive and HTT aggregate inconclusive.
Screening CC1Cc2ccccc2N1c1ncnc2nc[nH]c12 (stereo not drawn) returned PNC inhibitor 36, ALOX12 inhib -3%, IMPase inh 11, HTT ATP protect 7%, NPSR antagonist 8% and HTT aggregate 11µM*.
`NC[C@@H]1O[C@@H](O[C@H]2[C@@H](O)[C@H](O[C@@H]3[C@H](O)[C@H](N)C[C@H](N)[C@H]3O[C@@H]3O[C@@H](CO)[C@H](O)[C@H](O)[C@@H]3N)O[C@H]2CO)[C@H](N)[C@H](O)[C@@H]1O` gave ALOX12 inhib 3%, IMPase inh 0 and HTT ATP protect 9%[1.9 µM].
Cn1c(Cc2csc(N)n2)nnc1SCC(=O)NCc1ccccc1 was read as PNC inhibitor -92*, ALOX12 inhib -1%, IMPase inh -6, HTT ATP protect 10%[10 µM], NPSR antagonist -15%[46.1 µM] and HTT aggregate 11%.
O[C@@H](CNC[C@H](O)c1ccccc1)c1ccccc1 was read as PNC inhibitor -100*, ALOX12 inhib 2%, IMPase inh -1, HTT ATP protect 6%[10 µM], NPSR antagonist -3%[46.1 µM] and HTT aggregate 23%.
For CC1=CC(C)C(C(=O)O)C(C(=O)O)C1 (stereo not drawn) the results were PNC inhibitor -81*, ALOX12 inhib 6%, IMPase inh -9, HTT ATP protect 6%, NPSR antagonist -3%[46.1 µM] and HTT aggregate 18%[9.22 µM].
Cc1nc(NCc2ccco2)c(C#N)c2c1COC(C)(C)C2 was read as PNC inhibitor -13, ALOX12 inhib -2%, IMPase inh 0, HTT ATP protect -14%, NPSR antagonist -30%[46.1 µM] and HTT aggregate 3%.
Screening Brc1ccc(-c2nc3ccccc3s2)s1 returned PNC inhibitor 13, ALOX12 inhib -7%, IMPase inh inconclusive, HTT ATP protect -15%, NPSR antagonist 13µM* and HTT aggregate 0%.
Cc1cc(C)c2[nH]c(=O)c(CN(CC3CCCO3)C(=S)NCc3ccco3)cc2c1 (stereo not drawn) was read as PNC inhibitor -82*, ALOX12 inhib 1%, HTT ATP protect 34%[10 µM], NPSR antagonist 2% and HTT aggregate 6%.
For O=C(O)CP(=O)(O)O the results were PNC inhibitor 20, ALOX12 inhib 0%, IMPase inh -1, HTT ATP protect inconclusive, NPSR antagonist 18% and HTT aggregate 26%.
`COc1cccc2sc(Nc3nc(-c4ccccn4)cs3)nc12` gave PNC inhibitor -14, ALOX12 inhib -8%, IMPase inh -12, HTT ATP protect 6%, NPSR antagonist 1µM* and HTT aggregate 10%.
`COc1cc(/C=N/NC(=O)c2cc3ccccc3cc2O)ccc1OCCN1CCCCC1` gave PNC inhibitor -11, ALOX12 inhib 0%, NPSR antagonist 12% and HTT aggregate 20µM*.
`CC(C)[C@@H]1C(=O)N(S(C)(=O)=O)[C@H]2CCN(C(=O)/C=C\CN3CCCCC3)[C@@H]12` gave ALOX12 inhib 6%, IMPase inh 12 and HTT ATP protect 28%.
`NC1=NC[C@@H](Cc2ccc(O)cc2)N1CCCCC1CCCCC1` gave HTT ATP protect 2%[10 µM], NPSR antagonist 5µM* and HTT aggregate -2%[9.22 µM].
CCOc1ccccc1C(=O)NN1C(=O)CCC1=O was read as PNC inhibitor -114*, ALOX12 inhib 2%, NPSR antagonist 1% and HTT aggregate -8%.
